The text below walks through data of PubChem BioAssay (Tox21).

SMILES strings stand for the structures. Records with an inconclusive call do not appear. Activity calls are given as the source filed them. Calls come from the whole dose curve; as a rule, active = well fitted cell-killing curve with a large enough effect in the repeat runs; inconclusive = weak or mixed curves; inactive = flat fitted curve, though single readings scatter.
% is set by controls: 0 for no effect and ±100 for the full control effect; potency is the fitted concentration of half-maximal effect.

The nature of the test: qHTS assay to identify small molecule antagonists of the estrogen related receptor (ERR) signaling pathway from Tox21 library - cell viability counter screen (AID 1224834). Note: nearly all actives have a fitted effect of over 30% in size. Particulars: ERR reporter cells viability, CellTiter-Fluor, 17.5 h; series mostly up to 92.4 µM; viability change, negative = cytotoxic: at the top concentration. The essentials:
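ERR reporter cells were plated 6 h before compound addition, then exposed to test compounds in DMSO for 17.5 h at 37 C. Viability was read as CellTiter-Fluor fluorescence after a 30-minute incubation at 37 C.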
A general note: qHTS replaces the single test concentration by a dilution series.
`Nc1ncnc2c1ncn2[C@@H]1O[C@H](COP(=O)(O)O)[C@@H](O)[C@H]1O`: the “viability change, negative = cytotoxic” value was 2% [at 42.5 µM] (inactive).

For `O=C1NC2CCCCN2C12CCN(CCCN1c3ccccc3CCc3ccc(Cl)cc31)CC2` (stereo not drawn), the Potency was 29.8 µM (active).

Regarding `Cc1cc(Nc2ccc(O)cc2)ccc1N`, the Potency is 30.5 µM (active).

`Clc1ccccc1CN1CCc2sccc2C1`: the “viability change, negative = cytotoxic” value was -0.359% [at 42.5 µM] (inactive).

Take `NC(=O)C(=O)N/N=C/c1ccc([N+](=O)[O-])o1`: the “viability change, negative = cytotoxic” value was -0.579% [at 42.5 µM] (inactive).

In the case of `O[C@@H](c1cc(C(F)(F)F)nc2c(C(F)(F)F)cccc12)[C@H]1CCCCN1`, the Potency is 29.8 µM (active).

Regarding `CCN(CC)c1ccc(N)cc1`, the Potency was 28.1 µM (active).

Take `CN1[C@@H]2CC[C@H]1CC(OC(=O)C(CO)c1ccccc1)C2` (stereo partly drawn): the Potency entry was “inactive”.

Turning to `CC(NCCC(c1ccccc1)c1ccccc1)c1ccccc1` (stereo not drawn), the Potency was 29.8 µM (active).

Take `CC=O`: the Potency is 28.6 µM (active).

As for `O=C1c2c(O)ccc(O)c2C(=O)c2c(NCCNCCO)ccc(NCCNCCO)c21`, the Potency is 3.35 µM (active).

In the case of `CCCCC(CC)COC(=O)c1ccc(O)cc1` (stereo not drawn), the Potency was 43.1 µM (active).

Consider `Cc1c(-c2ccc(O)cc2)n(Cc2ccc(OCCN3CCCCCC3)cc2)c2ccc(O)cc12`, for which the Potency is 29.8 µM (active).
